The target in assay [1] is Cellular tumor antigen p53 (Homo sapiens) (UniProt P04637). The assay can be described thus: Primary qHTS for small molecule compounds that upregulate eGFP-tagged delta133p53alpha (in N-terminal) cells. (AID 2060322). Further: nearly all actives have a fitted effect of over 75% in size. Further: potency means the concentration at half of the fitted maximal effect.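 On activation: 0% = DMSO vehicle and 100% = reference activator.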 The settings on record: NCI-H358 eGFP-delta133p53alpha fluorescence, 24 h; activation: hits give high values. In outline: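 NCI-H358 cells pre-induced 24 h with 10 ng/ml doxycycline to express N-terminal eGFP-delta133p53alpha, then dosed 24 h at 37C without doxycycline; fixed, Hoechst-stained, GFP intensity by laser scanning cytometry, normalized to DMSO (0%) and 57.5 uM 5-azacytidine (100%).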
Sequence of Cellular tumor antigen p53 (Homo sapiens) (P04637 whole entry, looked up): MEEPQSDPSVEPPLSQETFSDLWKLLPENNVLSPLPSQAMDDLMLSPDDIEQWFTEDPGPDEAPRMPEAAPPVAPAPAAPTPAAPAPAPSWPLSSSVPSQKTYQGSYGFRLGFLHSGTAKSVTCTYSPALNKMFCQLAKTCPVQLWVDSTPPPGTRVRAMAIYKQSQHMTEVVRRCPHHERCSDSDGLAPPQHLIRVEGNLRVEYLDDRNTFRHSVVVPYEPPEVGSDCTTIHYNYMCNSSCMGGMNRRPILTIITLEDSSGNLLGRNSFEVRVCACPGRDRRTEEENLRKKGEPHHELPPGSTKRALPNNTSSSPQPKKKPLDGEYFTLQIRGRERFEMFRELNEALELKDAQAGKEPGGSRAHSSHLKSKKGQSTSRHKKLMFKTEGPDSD

Assay [2] concerns the target Aldehyde dehydrogenase, mitochondrial (Homo sapiens) (UniProt P05091). Briefly: qHTS for Inhibitors of the Aldehyde Dehydrogenase Family (ALDH2) Primary screen (AID 2061308).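 Further: plate controls were vehicle for no effect and reference inhibitor for full effect; nearly all actives have a fitted effect of over 55% in size.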 The following applies: ALDH2 enzyme inhibition qHTS, 1536-well; series mostly up to 56 µM. Background: Quantitative high-throughput screening tests each substance at several concentrations.
Assay [3] has as its target Retinaldehyde dehydrogenase 3 (Homo sapiens) (UniProt P47895). Briefly: qHTS for Inhibitors of the Aldehyde Dehydrogenase Family (ALDH1A3) Primary screen (AID 2061315).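 Further: plate controls were DMSO vehicle for no effect and reference inhibitor for full effect.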 The settings on record: ALDH inhibition qHTS; series mostly up to 56 µM.
A short description of assay [4]: BET inhibitor-based combinations targeting novel dependencies in MECOM-rearranged (r) AML: SET-2 cell line (AID 2202231). Further: nearly all actives have a fitted effect of over 35% in size. Further: potency means the concentration at half of the fitted maximal effect.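 On viability: plate controls were DMSO treated cells for no effect and wells without cells for full effect.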 The following applies: SET-2 AML cells viability, CellTiter-Glo luminescence, 48 h; viability: hits give low values, concentration not given here. In outline: (§1)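 Here, 11-point titrations of each agent were applied to 500 seeded cells and incubated 48 hr; CellTiter-Glo signal, scaled against DMSO and empty wells, was integrated as AUC, then Z-scored within the individual line.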
In general terms: In ATP-based viability assays light output follows the ATP content of the culture.

The nature of assay [5]: BET inhibitor-based combinations targeting novel dependencies in MECOM-rearranged (r) AML: OCI-AML3 cell line (AID 2202232). Further: nearly all actives have a fitted effect of over 35% in size. Further: potency means the concentration at half of the fitted maximal effect. The settings on record: CellTiter-Glo luminescence, 48 h; Potency: OCI-AML3 viability; series mostly up to 46 µM. The procedure, abridged:
as §1

Assay [6] is described as follows: BET inhibitor-based combinations targeting novel dependencies in MECOM-rearranged (r) AML: MV-4-11 cell line (AID 2202233). Further: nearly all actives have a fitted effect of over 45% in size. Further: potency means the concentration at half of the fitted maximal effect. The following applies: MV-4-11 AML viability, CellTiter-Glo luminescence, 48 h; series mostly up to 46 µM. The procedure, abridged:
(§2)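 Normalized to DMSO and empty-well controls, the luminescence data from CellTiter-Glo after 48 hr drug exposure were fitted across 11 concentrations. Reported metrics are area under the dose-response curve and its Z-transformed form.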

Assay [7] is described as follows: BET inhibitor-based combinations targeting novel dependencies in MECOM-rearranged (r) AML: UCSD-AML1 cell line (AID 2202235). Further: nearly all actives have a fitted effect of over 40% in size. Further: potency means the concentration at half of the fitted maximal effect. The following applies: UCSD-AML1 AML cells viability, CellTiter-Glo, 48 h; series mostly up to 46 µM. The procedure, abridged: as §2
Assay [8] is described as follows: BET inhibitor-based combinations targeting novel dependencies in MECOM-rearranged (r) AML: AML-191 cell line (AID 2202236; further: nearly all actives have a fitted effect of over 35% in size; further: potency means the concentration at half of the fitted maximal effect). The following applies: AML-191 viability, CellTiter-Glo luminescence, 48 h; series mostly up to 46 µM. In outline: as §1
Assay [9] can be described thus: BET inhibitor-based combinations targeting novel dependencies in MECOM-rearranged (r) AML: AML-194 cell line (AID 2202237; further: nearly all actives have a fitted effect of over 40% in size; further: potency means the concentration at half of the fitted maximal effect). The settings on record: AML-194 (MECOM-r AML) viability, CellTiter-Glo, 48 h; series mostly up to 46 µM. The procedure, abridged:
as §1

A short description of assay [10]: BET inhibitor-based combinations targeting novel dependencies in MECOM-rearranged (r) AML: HNT-34 cell line (AID 2202234). Further: potency means the concentration at half of the fitted maximal effect; nearly all actives have a fitted effect of over 35% in size. The following applies: HNT-34 AML viability, CellTiter-Glo luminescence, 48 h; series mostly up to 46 µM. The procedure, abridged: as §2

Each structure is given as a SMILES string. Where “and” joins values, the source holds several entries; their conditions need not be identical. Identical values can stand only once. Records with an inconclusive call do not appear. Values without a mark were called inactive. Calls of active or inactive are those of the source. The call rests on the fitted dose curve; in most records, active means well fitted curve in the direction sought with a large enough effect; inconclusive means small, poorly fitted or top-dose-only effect, or another doubt; inactive means no such curve, though single readings can be large; an effect the other way counts as inactive or inconclusive.

Turning to `CCOC(=O)c1ccnc(CNCC(=O)N(CC)CCN(C)C)c1`, the activation in assay [1] is 8.33%. Moreover, the Potency result in assay [2], in assay [3], in assay [5], in [6], in assay [7] and in assay [8] was “inactive” throughout. Besides, the Potency entry in assay [9] was “inactive”. Also, the viability in [4] is 104%.
Take `N[C@@H](Cc1cc(I)c(Oc2cc(I)c(O)c(I)c2)c(I)c1)C(=O)O`: in assay [1], the activation was -1.69% and -8.29% and -5.67%. In addition, the Potency entry in assay [2], in assay [3], in assay [5], in assay [6], in [7] and in assay [8] was “inactive” in each case. For the same compound, the Potency entry in assay [9] was “inactive”. The viability in assay [4] was 108%.
For `Cn1ncc2cc(-c3cnc(N)c(Cl)c3N3CCC4(CCNC4=O)CC3)ccc21`, the activation in assay [1] was -11.6%. For the same compound, the Potency entry in [2], in assay [3] and in [5] was “inactive” throughout. Also, in assay [4], the viability is 103%. For the same compound, the Potency in assay [6] was 5.25 µM (active); in assay [7] it was 10.5 µM (active); in [8], 0.296 µM (active).
As to `Cc1ccc(S(=O)(=O)Cc2nc(-c3ccc(C(=O)NCc4cccnc4)cc3)oc2C)cc1`, the activation in assay [1] was 26.3%. In addition, the Potency result in [2] and in assay [3] was “inactive” in each case. Besides, the Potency in assay [4] was 18.6 µM (active); in [5] it was 0.0118 µM (active); in [6] it was 0.132 µM (active); in assay [10], 0.0263 µM (active); in assay [8], 0.0235 µM (active).
`C=CC(=O)Nc1cccc(Nc2nc(Nc3ccc(OCCOC)cc3)ncc2F)c1`: the Potency in assay [1] is 9.53 µM (active); in assay [4], 16.6 µM (active); in assay [5], 14.8 µM (active); in assay [6] it was 1.48 µM (active); in [10], 1.86 µM (active); in assay [7], 8.33 µM (active). For the same compound, in assay [9], the Potency is 9.34 µM (active). Further, the Potency result in [2] and in assay [3] was “inactive” in each case.
Take `CN(C)C/C=C/C(=O)Nc1ccc(C(=O)Nc2cccc(Nc3ncc(Cl)c(-c4c[nH]c5ccccc45)n3)c2)cc1`: the Potency in [1] was 269 nM (active) and 343 nM (active); in assay [4] it was 0.662 µM (active); in [5], 0.0833 µM (active); in [6], 0.0468 µM (active); in assay [10] it was 0.118 µM (active); in assay [7] it was 0.132 µM (active). The Potency in assay [9] is 0.296 µM (active). The Potency entry in assay [2] and in assay [3] was “inactive” in each case.
On to `Cc1cnc(Nc2ccc(F)cc2Cl)nc1-c1c[nH]c(C(=O)N[C@H](CO)c2cccc(Cl)c2)c1`, for which the activation in assay [1] was 12% and 13.4%. Further, the Potency entry in [2] and in assay [3] was “inactive” in each case. The Potency was 23.5 µM (active) in assay [4]; 4.68 µM (active) in [5]; 18.6 µM (active) in assay [10]; 16.6 µM (active) in [8]; 18.6 µM (active) in assay [9].
For the compound `O=C(NCC1CN(c2ccc(N3CCOCC3=O)cc2)C(=O)O1)c1ccc(Cl)s1` (stereo unspecified), in [1], the activation was -11.9% and 7.67%. Moreover, the Potency result in assay [2], in [3], in assay [5], in assay [6], in assay [7] and in assay [9] was “inactive” each time. For the same compound, in assay [4], the viability is 94.7%.
On to `CC(C)c1noc(N2CCC(COc3ccc(-c4ccc(S(C)(=O)=O)cc4)nc3)CC2)n1`, for which the activation in [1] was -0.134% and -12.9%. In addition, the Potency result in assay [2], in assay [3], in assay [7] and in assay [9] was “inactive” each time. Further, the Potency is 11.8 µM (active) in [4], 4.68 µM (active) in assay [5] and 2.35 µM (active) in assay [6].

As usually defined, the viability is a read-out of living cells in per cent, often relative to untreated cells.
